A selection: hits, their analogues and other compounds. The true share with any hit is near 13%.
HCMV antiviral = blocks human cytomegalovirus replication. HFF cells, HCMV-luciferase reporter, 72 h; stronger effect = lower value. activity change, negative = inhibition, % at 57.5 µM. 410,000 tested, 4.5% active; in the data active means activity change below about -60%; inconclusive means no clear call, values can overlap the other calls; inactive means above about -39%
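Inhibition of viral replication was scored as loss of reporter luminescence in HFFs infected with HCMV-luciferase (MOI 1 PFU/cell) for 72 h; compounds tested at 2 doses, normalized to buffer and Salinomycin controls.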
HCV inhibitor = HCV inhibition; Huh7.5.1 HCVcc-Cre infection, luciferase reporter, 44 h; Potency, µM (top dose mostly 41.8 µM), usual class: inhibitors; 340,000 tested, 3.4% active; AID 651820
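1,000 cells/well; 4 h culture; + compound; + HCVcc-Cre (~0.5 moi); 44 h; luciferase substrate, RT 15 min; read 15 sec.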
Pf growth 48h = inhibits P. falciparum growth in the first generation, 48 h. Potency, µM (top dose mostly 28.7 µM), hits mostly inhibitors. 310,000 tested, 5.9% active. P. falciparum luciferase growth in erythrocytes, 48 h. AID 504832
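A one-generation exposure of luciferase-tagged malaria parasites in RPMI 1640/Albumax erythrocyte culture, 37 C and 5% CO2. Inhibition is inferred from decreased luminescence after adding detection reagent.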
Pf growth 96h = inhibits malaria parasite growth, 96 h; P. falciparum luciferase reporter growth, 96 h; Potency, µM (titrated, usually from 28.7 µM), actives largely listed as inhibitors; 320,000 tested, 6.9% active; AID 504834
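P. falciparum expressing integrated firefly luciferase grown in erythrocytes (2% hematocrit, 0.05% parasitemia final) with compounds for 96 hours at 37 C, 5% CO2. Growth inhibition read as loss of luminescence after adding luciferase detection reagent.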
Numbers stand for hits; – = inactive; ? = inconclusive; · = no result shown; [ ] = dose if it differs, or a comment. Unless noted, the call rests on the fitted dose curve; in most records, active means well fitted inhibition curve with a large enough effect; inconclusive means small, poorly fitted or top-dose-only effect, or another doubt; inactive means no such curve, though single readings can be large or run the other way.

SMILES	HCMV antiviral	HCV inhibitor	Pf growth 48h	Pf growth 96h
COc1cc(C2c3[nH]c4ccccc4c3C[C@H]3C(=O)N(C4CC4)CC(=O)N23)ccc1OC(C)C (some centres not stated)	–	–	9.3µM	9.3µM
Cc1cc(C(=O)CSc2nc(N)cc(N)n2)c(C)n1CC1CCCO1 (configuration not stated)	–	–	·	·
CCOC(=O)c1c(S(=O)(=O)N2CCC(C(=O)NCc3cccc(C)c3)CC2)c(C)n(C)c1C	–	·	·	·
COc1ccc(Cl)cc1-n1c(/C=C/c2cccc3ccccc23)nc2ccccc2c1=O	–	·	·	·
CCN(CC)S(=O)(=O)c1ccc(S(=O)(=O)N(Cc2ccccn2)Cc2ccco2)cc1	–	10µM	?	·
Cc1ccc(S(=O)(=O)Nc2ccc(C(=O)N3CCN(c4ccccc4O)CC3)cc2)cc1[N+](=O)[O-]	–	–	14.7µM	–
COC(=O)c1[nH]c2ccc(Cl)cc2c1NC(=O)CCN1CCN(C2CCCCC2)CC1	–	?	11.7µM	3.7µM
O=S(=O)(NC1CCCC1)c1cccc(S(=O)(=O)N2CCC(n3nnc4ccccc43)CC2)c1	–	?	10.4µM	–
CC(=O)Nc1ccc(N/C(=N\S(=O)(=O)c2ccccc2)c2ccccc2)cc1	–	–	–	?
C/C(=N\Nc1ccc(S(=O)(=O)Nc2ccc(Cl)cc2)cc1[N+](=O)[O-])c1ccc(N2CCOCC2)cc1	–	?	?	4.1µM
Cc1ccc(-c2cc(C(F)(F)F)n3ncc(C(=O)N4CCCc5ccccc54)c3n2)cc1	–	–	?	–
COc1cc2c(cc1OC)C(COc1ccccc1OC)N(C(=O)C(C)C)CC2 (configuration not stated)	–	–	?	10µM
COc1cc(/C=C(\C#N)c2nc3ccccc3[nH]2)cc(Br)c1OCc1ccc(F)cc1	–	?	3.7µM	2.1µM
COc1ccc(NC(=O)c2c(NCc3cccs3)sc3c2CCCCC3)cc1	–	·	·	·
CCC(C)N1C(=O)/C(=C/c2c(NCCCOC(C)C)nc3c(C)cccn3c2=O)SC1=S (configuration not stated)	–	?	1.2µM	?
O=C(c1ccc(S(=O)(=O)N2CCCCC2)cc1)N1CCCc2ccccc21	–	–	?	13.1µM
COc1ccc2c(c1)c1c(c(=O)n(-c3ccc(C)cc3)c(=O)n1CC(=O)Nc1cc(C)ccc1C)n2C	–	·	·	·
Cc1c(C(=O)NCc2cccc([N+](=O)[O-])c2)sc(=O)n1Cc1cccc(F)c1	-61	·	·	·
CCC(=O)N1CCc2cc(CNS(=O)(=O)c3cc(Cl)ccc3OC)ccc21	–	·	·	·
CCc1ccc(-c2cc(C(=O)N/N=C/c3ccccn3)[nH]n2)cc1	–	–	?	–
CCCCN1C2=NCCCN2c2ccccc21	–	–	?	10.4µM
COc1cccc(NC(=O)CSc2nc(=O)n(Cc3cccnc3)c3c2CCC3)c1	–	·	·	·
CCOC(=O)c1ccc(-n2[nH]c(-c3ccccc3)cc2=O)cc1	–	14µM	?	?
CCn1cc(C(=O)NCCc2ccc(OC)c(OC)c2)c(=O)c2cc(S(=O)(=O)N3CCC(C)CC3)ccc21	–	·	·	·
CC/C(=C(\c1ccccc1)c1ccc(OCCN(C)C)cc1)c1ccccc1	?	3.2µM	13µM	?
SMILES	HCMV antiviral	HCV inhibitor	Pf growth 48h	Pf growth 96h
OCCN(C=NC1=NN(c2cccc(C(F)(F)F)c2)CC1)CCO	–	–	–	–
COc1ccc(NC(=O)c2c(-c3ccc(C)cc3)nnc3ccccc23)c(OC)c1	–	·	·	·
CC(=O)c1cccc(NC(=O)c2ccc(N(Cc3ccc(C)cc3)S(C)(=O)=O)cc2)c1	–	13µM	·	?
Oc1ccc(/C=N/Nc2cc(N3CCOCC3)nc(N3CCOCC3)n2)cc1	–	?	·	·
Cc1ccc(-c2csc3ncnc(Cl)c23)cc1	–	–	1.5µM	2.6µM
CCCCCCCCOc1ccccc1C(=O)Nc1ccc(C(=O)OCC[N+](C)(CC)CC)cc1	·	·	15µM	1.3µM
Cc1cc(C)cc(NC(=O)C2CCN(S(=O)(=O)c3c(C)noc3/C=C/c3ccco3)CC2)c1	–	·	·	·
O=C(Nc1ccccc1N1CCN(C(=O)c2ccccc2)CC1)c1ccc(Br)o1	–	?	–	9.3µM
CC(C)N(C(=O)CSc1nnc(NC(=O)c2cccs2)s1)C(C)C	–	–	?	10µM
COc1ccc(S(=O)(=O)N2CCC(C(=O)Nc3ccccc3N3CCCCC3)CC2)cc1OC	–	?	–	8.28µM
CN(C(=O)c1ccc(NC(=O)Cc2cccc(NC(=O)C3CCCN(C(=O)C4CCC4)C3)c2)cc1)C1CCCC1 (configuration not stated)	–	–	12µM	?
Cc1ccc(NC(=O)c2nc(S(=O)(=O)Cc3ccc(F)cc3)ncc2Cl)cc1C	-98.4	·	·	·
Cc1cc(C(=O)CSc2nc3ccccc3[nH]2)c(C)n1CC1CCCO1 (configuration not stated)	-98.9	1.41µM	–	–
Cc1ccc(C)c(NC(=O)CN(C)C(=O)c2oc3c(Cl)cccc3c2C)c1	–	?	4.1µM	2.9µM
C=CCOC(=O)C1=C(C)N=C2SCCC(=O)N2C1/C=C/c1ccccc1 (configuration not stated)	-103	?	?	–[1.15 µM]
O=C(c1ccc([N+](=O)[O-])cc1)N1c2ncnn2C2(CCCCC2)[C@@H]2CCCC[C@@H]21	–	·	·	·
COC(=O)[C@@]12C[C@@H](CC(=O)N3CCSCC3)C(=O)N(Cc3cccc4ccccc34)C1=CCC(C)(C)C2	–	·	·	·
CC(C)=CCCC(C)CCO (configuration not stated)	–	–	·	·
COc1ccc(C2C3=C(CC(C)(C)CC3=O)N(CCN3CCOCC3)C3=C2C(=O)CC(C)(C)C3)cc1	–	–	–	–
CCCCCC(=O)NNC(=S)NC(C)=O	?	–	?	–
CCOc1ccc(NC(=S)Nc2ccc(OCC)cc2)cc1	-100	–	–	?
CCSc1nc2c(c(=O)[nH]c(=O)n2C)n1CC(O)COc1ccc(Cl)cc1 (configuration not stated)	–	·	·	·
Cc1cccc(-c2nn3c(=O)cc(CN4CCN(S(=O)(=O)c5ccc(Cl)cc5)CC4)nc3s2)c1	–	·	·	·
COc1ccccc1C(=O)COC(=O)c1ccc(-n2cnnn2)cc1	–	10µM	–	?
COc1ccc(CNc2nc3c(-c4ccccc4)nnn3c3ccccc23)cc1	–	·	·	·
SMILES	HCMV antiviral	HCV inhibitor	Pf growth 48h	Pf growth 96h
CCO[C@@H]1OC(C(=O)NCc2ccccc2)=C[C@H](C2CC2)[C@H]1CCCO	–	–	?	–
CC(C)c1nn2c(=O)cc(COC(=O)c3cccs3)nc2s1	–	·	·	·
COc1ccc(C(=O)NCc2nnc(SCC(=O)N3CCCCCC3)o2)cc1OC	–	–	–	–
COc1ccc2c3c(n(C)c2c1)[C@H](CO)N(C(=O)c1cccc(F)c1)CC31CN(C(=O)c2cccc(F)c2)C1	–	·	·	·
Cc1ccc(C)c(CSc2nnc3[nH]c(=O)cc(C)n23)c1	–	·	·	·
CCOc1ccc(NC(=O)C2CCN(S(=O)(=O)c3c(C)noc3C)CC2)cc1	–	–	–	7.38µM
Cc1cccc(CNC(=O)c2cnc3sc(N4CCOCC4)nn3c2=O)c1	–	·	·	·
COc1ccc(N(C)S(=O)(=O)c2cccc(C(=O)Nc3ccc(OC)nc3)c2)cc1	-68	?	–	?
COc1ccccc1C(=O)NCCC(=O)Nc1cccc(S(=O)(=O)N2CCCC2)c1	?	–	3.29µM	?
CCSc1nc(-c2cccc(Cl)c2)nc2c1Cc1c(CO)cnc(C)c1O2	–	·	·	·
Cc1ccc(Cn2c(NCCc3ccccc3)nc3c2c(=O)n(C)c(=O)n3C)cc1	-69	4µM	?	·
COc1ccc(Cn2c(=O)c3ccccc3n3c(-c4cccc(OC)c4OC)nnc23)cc1	-89.2	·	·	·
Brc1ccc2ncnc(NCc3ccco3)c2c1	-87	25µM	–	·

Screening results from PubChem BioAssay.
